# From PubChem BioAssay (Tox21)
# Values without a mark were called inactive. Inconclusive results are not listed. A call without a number means that no potency is given here. The source made the active and inactive calls. Unless noted, calls follow the shape of the dose curve; as a rule, active = well fitted curve in the direction sought with a large enough effect in the repeat runs; inconclusive = weak or mixed curves; inactive = no such curve, though single readings can be large; an effect the other way counts as inactive or inconclusive.
# Tests used:
# [1] = qHTS assay for small molecule disruptors of the mitochondrial membrane potential (AID 720635)
# How it was run: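 HepG2 cells (2,000/well) attached overnight at 37C, then took compound for 1 hr at 37C, 5% CO2. Mito-MPS dye was added for 30 min; fluorescence was read at 490/535 nm (monomers) and 540/590 nm (aggregates).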
# [2] = biological target: Glucocorticoid receptor (Homo sapiens) (UniProt P04150); experiment: qHTS assay to identify small molecule agonists of the glucocorticoid receptor (GR) signaling pathway (AID 720691; active = well fitted activation curve with a large enough effect in the signal ratio in the repeat runs, not every such curve was filed as active; the % refers to the signal ratio)
# Glucocorticoid receptor (Homo sapiens), sequence (P04150 whole entry, looked up): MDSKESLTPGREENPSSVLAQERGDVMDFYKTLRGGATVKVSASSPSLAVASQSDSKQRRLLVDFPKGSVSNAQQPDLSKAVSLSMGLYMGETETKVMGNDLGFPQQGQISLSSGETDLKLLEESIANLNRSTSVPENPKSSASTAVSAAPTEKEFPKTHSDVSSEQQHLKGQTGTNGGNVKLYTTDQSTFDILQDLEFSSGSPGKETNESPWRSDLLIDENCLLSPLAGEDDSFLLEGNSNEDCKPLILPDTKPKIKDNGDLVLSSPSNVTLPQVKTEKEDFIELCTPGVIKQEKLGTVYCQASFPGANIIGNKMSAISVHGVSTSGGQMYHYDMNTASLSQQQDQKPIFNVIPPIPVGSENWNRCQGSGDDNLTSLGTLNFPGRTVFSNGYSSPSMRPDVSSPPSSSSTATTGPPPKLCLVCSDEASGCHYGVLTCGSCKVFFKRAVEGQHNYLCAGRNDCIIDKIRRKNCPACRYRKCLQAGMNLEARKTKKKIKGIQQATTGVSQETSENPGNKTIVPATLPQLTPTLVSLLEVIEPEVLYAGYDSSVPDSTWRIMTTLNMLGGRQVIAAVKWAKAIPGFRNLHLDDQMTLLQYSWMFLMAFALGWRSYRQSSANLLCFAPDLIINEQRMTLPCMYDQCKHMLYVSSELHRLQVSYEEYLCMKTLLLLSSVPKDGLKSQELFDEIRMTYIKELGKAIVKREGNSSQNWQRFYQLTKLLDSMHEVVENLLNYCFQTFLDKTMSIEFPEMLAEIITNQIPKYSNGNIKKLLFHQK
# How it was run: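 Beta-lactamase reporter activity, read as fluorescence intensity, was measured in GR-bla HeLa cells exposed to compounds for 18 h at 37 C and then loaded with LiveBLAzer B/G FRET substrate for 2 h at room temperature.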
# [3] = biological target: Glucocorticoid receptor (Homo sapiens) (UniProt P04150); experiment: qHTS assay to identify small molecule antagonists of the glucocorticoid receptor (GR) signaling pathway (AID 720692; active = well fitted inhibition curve with a large enough effect in the signal ratio in the repeat runs, not every such curve was filed as active; the % refers to the signal ratio)
# How it was run: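 Fluorescence from cleaved LiveBLAzer B/G FRET substrate reports GRE-driven beta-lactamase in HeLa cells; compounds are tested against 5 nM dexamethasone (final) over 18 h at 37 C, substrate incubation 2 h at room temperature.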
# [4] = biological target: Estrogen receptor (Homo sapiens) (UniProt P03372); experiment: qHTS assay to identify small molecule antagonists of the estrogen receptor alpha (ER-alpha) signaling pathway (AID 743069; active = well fitted curve in the direction sought with a large enough effect in the signal ratio in the repeat runs, not every such curve was filed as active; the % refers to the signal ratio; also: potency is read from the fitted curve at half-maximal effect)
# Estrogen receptor (Homo sapiens), sequence (P03372 whole entry, looked up): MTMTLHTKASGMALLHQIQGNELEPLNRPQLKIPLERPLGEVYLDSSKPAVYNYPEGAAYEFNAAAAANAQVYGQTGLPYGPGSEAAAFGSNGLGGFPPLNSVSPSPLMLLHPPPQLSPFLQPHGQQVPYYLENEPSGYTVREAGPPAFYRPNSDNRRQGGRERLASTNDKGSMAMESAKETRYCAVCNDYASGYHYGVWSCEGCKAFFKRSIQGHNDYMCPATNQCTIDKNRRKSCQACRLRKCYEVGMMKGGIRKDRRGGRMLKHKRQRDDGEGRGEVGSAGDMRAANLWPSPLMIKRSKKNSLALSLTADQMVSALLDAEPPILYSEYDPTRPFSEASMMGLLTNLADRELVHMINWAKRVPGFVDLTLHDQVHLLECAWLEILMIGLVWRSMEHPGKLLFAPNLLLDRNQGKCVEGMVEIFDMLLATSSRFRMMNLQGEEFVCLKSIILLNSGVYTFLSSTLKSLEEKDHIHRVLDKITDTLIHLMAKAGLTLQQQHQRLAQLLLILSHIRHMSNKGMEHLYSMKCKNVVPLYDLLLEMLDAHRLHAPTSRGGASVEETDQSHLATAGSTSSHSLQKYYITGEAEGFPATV
# How it was run: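 HEK293 cells stably carrying an ER-alpha-UAS-bla beta-lactamase reporter were pre-cultured overnight in 2% charcoal-stripped FBS medium. Test compounds in DMSO were added together with 17beta-estradiol for 18 hr at 37C. Read-out was fluorescence after 2 hr with LiveBLAzer B/G FRET substrate at room temperature.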
# [5] = qHTS assay to identify small molecule phospholipidosis (PLD) inducers (AID 1259344; active = well fitted curve in the direction sought with a large enough effect; an effect the other way counts as inactive or inconclusive)
# How it was run: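 HepG2 cells on collagen I, attached 4 h at 37 C, were co-treated with compound and LipidTOX Red dye for 24 h at 37 C, then fixed with paraformaldehyde plus Hoechst 33342 and imaged by high-content microscopy for phospholipid accumulation.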
# [6] = biological target: Androgen receptor (Homo sapiens) (UniProt P10275); experiment: qHTS assay to identify small molecule antagonists of the androgen receptor (AR) signaling pathway (AID 743035; active = well fitted inhibition curve with a large enough effect in the signal ratio in the repeat runs, not every such curve was filed as active; the % refers to the signal ratio)
# Androgen receptor (Homo sapiens), sequence (P10275 whole entry, looked up): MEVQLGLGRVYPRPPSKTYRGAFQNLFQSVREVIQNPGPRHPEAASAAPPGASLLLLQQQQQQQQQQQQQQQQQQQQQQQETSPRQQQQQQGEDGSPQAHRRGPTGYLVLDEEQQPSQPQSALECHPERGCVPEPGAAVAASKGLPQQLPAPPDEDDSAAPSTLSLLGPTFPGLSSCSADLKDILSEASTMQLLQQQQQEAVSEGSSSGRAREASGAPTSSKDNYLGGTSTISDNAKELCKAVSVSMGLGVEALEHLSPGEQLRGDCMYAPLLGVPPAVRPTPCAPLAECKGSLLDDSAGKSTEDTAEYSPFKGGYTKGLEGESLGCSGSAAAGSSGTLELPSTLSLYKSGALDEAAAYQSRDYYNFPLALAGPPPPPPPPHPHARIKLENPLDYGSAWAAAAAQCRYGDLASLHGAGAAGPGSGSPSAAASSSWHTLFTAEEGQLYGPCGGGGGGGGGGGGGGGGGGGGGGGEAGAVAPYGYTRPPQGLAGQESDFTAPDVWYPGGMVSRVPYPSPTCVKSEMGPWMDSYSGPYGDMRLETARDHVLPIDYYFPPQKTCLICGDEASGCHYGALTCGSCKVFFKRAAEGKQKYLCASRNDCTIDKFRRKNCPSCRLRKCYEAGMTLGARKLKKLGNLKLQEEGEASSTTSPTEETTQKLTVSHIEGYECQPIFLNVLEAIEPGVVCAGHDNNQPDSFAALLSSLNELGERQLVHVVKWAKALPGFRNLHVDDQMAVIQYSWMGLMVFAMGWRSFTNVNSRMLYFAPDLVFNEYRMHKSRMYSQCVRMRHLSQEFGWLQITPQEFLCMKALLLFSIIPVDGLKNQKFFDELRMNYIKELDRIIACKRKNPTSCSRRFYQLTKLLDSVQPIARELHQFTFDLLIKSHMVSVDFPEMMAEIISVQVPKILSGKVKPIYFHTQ
# How it was run: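 Cell line: GeneBLAzer AR-UAS-bla GripTite (HEK293). Stimulus: R1881 added after compound. Exposure: 16 h, 37C, 5% CO2. Readout: LiveBLAzer B/G FRET fluorescence after 2 h at room temperature.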
# [7] = biological target: Androgen receptor (Homo sapiens) (UniProt P10275); experiment: qHTS assay to identify small molecule agonists of the androgen receptor (AR) signaling pathway (AID 743036; active = well fitted activation curve with a large enough effect in the signal ratio in the repeat runs, with a control signal flat, not every such curve was filed as active; the % refers to the signal ratio)
# How it was run: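 Quantitative HTS of the Tox21 10K library in HEK293 cells bearing a stably integrated UAS-controlled beta-lactamase reporter. Compound exposure lasted 16 h at 37C. Reporter activity was detected by FRET substrate fluorescence after 2 h at room temperature.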
# [8] = biological target: Androgen receptor (Homo sapiens) (UniProt P10275); experiment: qHTS assay to identify small molecule agonists of the androgen receptor (AR) signaling pathway using the MDA cell line (AID 743040; also: nearly all actives have a fitted effect of over 20% in size)
# How it was run: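 MDA-kb2 breast carcinoma cells stably carrying an MMTV-driven luciferase reporter (AR- and GR-responsive) were seeded and held 5 h at 37C, 0% CO2, then exposed to compounds in DMSO for 16 h. Luminescence was read 30 min after ONE-Glo addition.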
# [9] = biological target: Androgen receptor (Homo sapiens) (UniProt P10275); experiment: qHTS assay to identify small molecule antagonists of the androgen receptor (AR) signaling pathway using the MDA cell line (AID 743042; also: nearly all actives have a fitted effect of over 55% in size)
# How it was run: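 MDA-kb2 cells (human breast carcinoma, stably carrying an MMTV-luciferase reporter responsive to AR and GR) were plated at 3,000 cells/well and preincubated 5 hr at 37C, then given compound plus R1881 agonist for 16 h. ONE-Glo luminescence was read.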
# [10] = biological target: Nuclear receptor subfamily 1 group I member 2 (Rattus norvegicus) (UniProt Q9R1A7); experiment: Rat pregnane X receptor (rPXR) activation by small molecules, qHTS assay (AID 1346983); conditions: rPXR luciferase reporter cells, One-Glo luminescence, 24 h; max activation: stronger effect = higher value; also: nearly all actives have a fitted effect of over 20% in size
# Nuclear receptor subfamily 1 group I member 2 (Rattus norvegicus), sequence (Q9R1A7 whole entry, looked up): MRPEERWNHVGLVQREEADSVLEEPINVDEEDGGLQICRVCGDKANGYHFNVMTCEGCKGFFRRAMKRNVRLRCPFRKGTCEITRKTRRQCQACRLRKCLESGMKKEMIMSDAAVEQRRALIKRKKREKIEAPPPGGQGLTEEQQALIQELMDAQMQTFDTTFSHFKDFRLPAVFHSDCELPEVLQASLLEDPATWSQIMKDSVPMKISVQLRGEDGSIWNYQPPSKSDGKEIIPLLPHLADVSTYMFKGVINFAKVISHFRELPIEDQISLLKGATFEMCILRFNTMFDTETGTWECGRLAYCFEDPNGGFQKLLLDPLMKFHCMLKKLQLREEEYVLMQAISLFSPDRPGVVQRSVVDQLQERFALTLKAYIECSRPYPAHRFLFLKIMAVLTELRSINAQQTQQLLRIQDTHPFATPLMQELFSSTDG
# How it was run: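 Cell-based rPXR luciferase reporter assay, 2,000 cells per well, rested 5hr at 37 C before compound addition in DMSO, then 24 hr at 37 C. One-Glo reagent was added and luminescence read after 30 min at room temperature.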
# [11] = biological target: Nuclear receptor subfamily 1 group I member 2 (Homo sapiens) (UniProt O75469); experiment: Human pregnane X receptor (PXR) activation by small molecules, qHTS assay (AID 1346985); also: nearly all actives have a fitted effect of over 40% in size
# How it was run: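 DPX-2 cells (HepG2 co-transfected with a PXR response element and a CYP3A4-promoter luciferase construct) were seeded at 2,000 per well, rested 5 hr at 37C, then exposed to DMSO-dissolved compounds for 24 hr. Activation was read as luciferase luminescence.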
# [12] = qHTS assay for small molecule activators of the heat shock response signaling pathway (AID 743210; active = well fitted activation curve with a large enough effect in the signal ratio in the repeat runs, with a control signal flat, not every such curve was filed as active; the % refers to the signal ratio; also: series mostly up to about 63 µM)
# How it was run: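 HSE-bla HeLa cells (beta-lactamase reporter under heat shock response elements) were exposed to compounds for 5 h at 37 C, then loaded with LiveBLAzer B/G FRET substrate for 2.5 h at room temperature before fluorescence reading.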
# [13] = Caspase-3/7 induction in HepG2 cells by small molecules, qHTS assay (AID 1346978); also: nearly all actives have a fitted effect of over 15% in size
# How it was run: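 Wild-type HepG2 cells (2,000/well) were settled 5 h at 37 C, 5% CO2, then exposed to compounds in DMSO for 17 h. Caspase-3/7 activity was read by luminescence 30 min after adding Caspase-Glo 3/7 reagent at room temperature.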
# [14] = biological target: Acetylcholinesterase (Homo sapiens) (UniProt P22303); experiment: Acetylcholinesterase (AChE) small molecule antagonists: enzyme-based qHTS assay with human liver microsomes (AID 1347399; calls by dose curve; also: nearly all actives have a fitted effect of over 60% in size); conditions: Potency: qHTS inhibition; outcome: qHTS inhibition
# Acetylcholinesterase (Homo sapiens), sequence (P22303 whole entry, looked up): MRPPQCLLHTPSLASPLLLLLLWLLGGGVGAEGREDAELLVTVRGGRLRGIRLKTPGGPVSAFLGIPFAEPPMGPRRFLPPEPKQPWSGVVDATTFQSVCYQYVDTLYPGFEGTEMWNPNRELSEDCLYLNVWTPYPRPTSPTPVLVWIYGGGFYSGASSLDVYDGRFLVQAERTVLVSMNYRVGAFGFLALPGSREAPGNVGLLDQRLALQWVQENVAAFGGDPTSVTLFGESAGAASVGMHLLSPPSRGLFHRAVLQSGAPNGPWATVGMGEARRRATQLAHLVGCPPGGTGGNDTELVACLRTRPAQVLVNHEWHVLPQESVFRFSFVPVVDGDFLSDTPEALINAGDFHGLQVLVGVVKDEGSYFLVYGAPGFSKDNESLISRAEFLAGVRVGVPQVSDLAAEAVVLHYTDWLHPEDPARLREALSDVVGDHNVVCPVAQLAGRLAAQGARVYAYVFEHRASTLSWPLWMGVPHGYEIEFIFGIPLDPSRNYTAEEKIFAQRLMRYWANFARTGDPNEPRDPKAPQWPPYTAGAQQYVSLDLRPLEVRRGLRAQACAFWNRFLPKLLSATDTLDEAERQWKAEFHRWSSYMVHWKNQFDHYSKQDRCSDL
# How it was run: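 Recombinant human AChE (50 mU/mL in the enzyme mix) and human liver microsomes (0.25 mg/mL final) were preincubated with compound and NADPH (0.25 mg/mL final) for 30 min at 37 C. Acetylthiocholine/DTNB was then added; thiocholine was read colorimetrically after 10 min at room temperature.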
# [15] = biological target: Peroxisome proliferator-activated receptor delta (Homo sapiens) (UniProt Q03181); experiment: qHTS assay to identify small molecule antagonists of the peroxisome proliferator-activated receptor delta (PPARd) signaling pathway (AID 743215; active = well fitted inhibition curve with a large enough effect in the signal ratio in the repeat runs, not every such curve was filed as active; the % refers to the signal ratio;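 also: cells stimulated with agonist L165041 at 300 nM final during compound exposure; series mostly up to about 62 µM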)
# Peroxisome proliferator-activated receptor delta (Homo sapiens), sequence (Q03181 whole entry, looked up): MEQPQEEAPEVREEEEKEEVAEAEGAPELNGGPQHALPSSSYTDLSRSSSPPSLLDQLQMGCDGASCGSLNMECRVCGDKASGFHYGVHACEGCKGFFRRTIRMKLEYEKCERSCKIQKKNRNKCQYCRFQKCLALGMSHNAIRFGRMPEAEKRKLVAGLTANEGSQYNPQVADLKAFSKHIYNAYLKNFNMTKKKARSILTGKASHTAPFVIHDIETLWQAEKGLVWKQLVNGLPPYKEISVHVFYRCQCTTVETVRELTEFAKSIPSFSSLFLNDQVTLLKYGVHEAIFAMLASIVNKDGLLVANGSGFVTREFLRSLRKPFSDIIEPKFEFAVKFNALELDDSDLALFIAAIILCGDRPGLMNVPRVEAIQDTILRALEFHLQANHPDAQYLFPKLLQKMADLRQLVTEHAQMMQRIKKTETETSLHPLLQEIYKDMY
# How it was run: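 Antagonist-mode beta-lactamase reporter screen: HEK293H cells with UAS-bla under PPARd control, stimulated by 300 nM L165041 (final) alongside test compound for 17 h at 37 C, then FRET fluorescence after 2 h substrate incubation.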
# [16] = biological target: Thyrotropin receptor (Homo sapiens) (UniProt P16473); experiment: qHTS assay to identify small molecule antagonists of the thyroid stimulating hormone receptor (TSHR) signaling pathway (AID 1259385; calls by dose curve; also: nearly all actives have a fitted effect of over 20% in size)
# Thyrotropin receptor (Homo sapiens), sequence (P16473 whole entry, looked up): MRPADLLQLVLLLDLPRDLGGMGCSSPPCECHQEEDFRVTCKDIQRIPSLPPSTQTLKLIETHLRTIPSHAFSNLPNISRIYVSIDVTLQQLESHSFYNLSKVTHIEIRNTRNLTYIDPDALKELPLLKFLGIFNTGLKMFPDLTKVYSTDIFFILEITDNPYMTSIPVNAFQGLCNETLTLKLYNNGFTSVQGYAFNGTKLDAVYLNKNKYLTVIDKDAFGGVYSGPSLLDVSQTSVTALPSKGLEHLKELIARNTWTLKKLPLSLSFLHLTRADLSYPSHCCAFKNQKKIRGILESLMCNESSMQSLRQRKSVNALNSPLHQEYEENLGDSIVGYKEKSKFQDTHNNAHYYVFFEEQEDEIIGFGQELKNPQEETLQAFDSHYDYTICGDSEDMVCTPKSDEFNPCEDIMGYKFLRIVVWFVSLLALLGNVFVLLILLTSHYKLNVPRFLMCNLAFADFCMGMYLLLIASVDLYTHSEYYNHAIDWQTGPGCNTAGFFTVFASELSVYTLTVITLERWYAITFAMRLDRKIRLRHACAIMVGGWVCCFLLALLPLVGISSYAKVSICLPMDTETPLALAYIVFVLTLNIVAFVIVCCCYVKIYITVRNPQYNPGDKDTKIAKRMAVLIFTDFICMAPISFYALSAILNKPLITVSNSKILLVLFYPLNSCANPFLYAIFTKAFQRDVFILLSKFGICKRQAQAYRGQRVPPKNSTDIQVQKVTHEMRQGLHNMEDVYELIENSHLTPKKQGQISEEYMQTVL
# How it was run: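 TSHR-HEK293 cells were plated and held 18 h at 37C/5% CO2, then given compound plus Ro20-1724 and stimulated with TSH at 1.5 ng/mL final. After 30 min at room temperature, cAMP was detected with cAMP-d2/anti-cAMP-cryptate (1 h) by fluorescence.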
# [17] = biological target: Peroxisome proliferator-activated receptor delta (Homo sapiens) (UniProt Q03181); experiment: qHTS assay to identify small molecule agonists of the peroxisome proliferator-activated receptor delta (PPARd) signaling pathway (AID 743212; calls by dose curve)
# How it was run: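 GeneBLAzer PPARd UAS-bla HEK293H cells (beta-lactamase reporter under UAS control), plated and rested 5 h at 37 C, then exposed to compounds in DMSO at 37 C; LiveBLAzer B/G FRET substrate added, 2 h room temperature, fluorescence read.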
smiles,measurement,setting,value
C=CCC1([C@@H](C)CCC)C(=O)NC(=O)NC1=O,Potency,[1],inactive
same,Potency,[2],inactive
same,Potency,[3],inactive
same,Potency,[4],inactive
same,Potency,[5],inactive
C[C@H]1[C@H]2Cc3ccc(O)cc3[C@]1(C)CCN2CCc1ccccc1,Potency,[2],inactive
same,Potency,[3],inactive
same,Potency,[5],inactive
CC(C)[C@H]1C(=O)N2CCC[C@H]2[C@]2(O)O[C@](NC(=O)[C@@H]3C[C@@H]4c5cccc6[nH]cc(c56)C[C@H]4N(C)C3)(C(C)C)C(=O)N12,Potency,[4],inactive
same,Potency,[5],inactive
CNC(C)CC1CCCCC1 (centres undefined),Potency,[2],inactive
same,Potency,[3],inactive
same,Potency,[6],inactive
same,Potency,[7],inactive
same,Potency,[8],inactive
same,Potency,[9],inactive
same,Potency,[4],inactive
same,Potency,[5],inactive
C[C@@H](N)C(=O)c1ccccc1,Potency,[2],inactive
same,Potency,[3],inactive
same,Potency,[6],inactive
same,Potency,[7],inactive
same,Potency,[8],inactive
same,Potency,[9],inactive
same,Potency,[5],inactive
S=C(S)N1CCNCC1,Potency,[1],inactive
same,Potency,[2],inactive
same,Potency,[3],inactive
same,max activation,[10],-2.4%
same,Potency,[11],inactive
CC(=O)OC(C)=O,Potency,[12],inactive
same,Potency,[13],inactive
same,Potency,[14],inactive
COc1cc([C@@H]2c3cc4c(cc3[C@H](O)[C@H]3COC(=O)[C@H]23)OCO4)cc(OC)c1OC,Potency,[13],inactive
same,Potency,[14],inactive
COc1cc2c(cc1OC)[C@@H]1CC(=O)[C@@H](CC(C)C)CN1CC2,Potency,[13],inactive
same,Potency,[14],inactive
CCNCC(O)c1cccc(O)c1 (centres undefined),Potency,[2],inactive
same,Potency,[3],inactive
same,Potency,[4],inactive
same,max activation,[10],1.03%
same,Potency,[11],inactive
C[C@@H]1[C@@H]2Cc3ccc(O)cc3[C@@]1(C)CCN2CCc1ccccc1,Potency,[2],inactive
same,Potency,[5],inactive
CN1[C@@H]2CC[C@H]1CC(OC1c3ccccc3CCc3ccccc31)C2 (some centres undefined),Potency,[2],inactive
same,Potency,[3],inactive
same,max activation,[10],-2.13%
same,Potency,[11],inactive
O=C(OCCN1CCCCC1)C(O)(c1ccccc1)c1ccccc1,Potency,[4],inactive
same,max activation,[10],-1.73%
same,Potency,[11],inactive
Brc1ccc(Oc2ccc(Br)cc2)cc1,Potency,[12],inactive
same,Potency,[13],inactive
same,Potency,[14],inactive
Clc1cc(Cl)c(-c2c(Cl)c(Cl)cc(Cl)c2Cl)cc1Cl,Potency,[13],inactive
same,Potency,[14],inactive
CC1(C)C(C=C(Cl)Cl)C1C(=O)OCc1cccc(Oc2ccccc2)c1 (centres undefined),Potency,[13],inactive
same,Potency,[14],inactive
COc1ccc(OC)c(C[C@H](C)N)c1,Potency,[1],inactive
same,Potency,[5],inactive
O.O.O.O=C([O-])C(O)C(O)C(=O)[O-].O=C([O-])C(O)C(O)C(=O)[O-].[K+].[K+].[Sb].[Sb] (centres undefined),Potency,[4],19 µM [inhibitor] (active)
same,Potency,[5],inactive
Clc1ccc(Cl)c(Cl)c1Cl,Potency,[13],inactive
same,Potency,[14],inactive
Cc1ccccc1N=O,Potency,[15],inactive
same,Potency,[13],inactive
same,Potency,[14],inactive
Cc1ccccc1-n1c(C)nc2ccccc2c1=O,Potency,[1],inactive
same,Potency,[2],inactive
same,Potency,[3],inactive
same,Potency,[4],inactive
same,max activation,[10],9.97%
same,Potency,[11],inactive
C[C@H]1CC[C@]2(NC1)O[C@H]1C[C@H]3[C@@H]4CC[C@H]5C[C@@H](O)CC[C@]5(C)[C@H]4CC[C@]3(C)[C@H]1[C@@H]2C,max activation,[10],11.8%
same,Potency,[11],inactive
CC(C)(C)OCC1CO1 (centres undefined),Potency,[16],inactive
same,Potency,[14],inactive
CC1(C)S[C@@H]2[C@H](N)C(=O)N2[C@H]1C(=O)O,Potency,[1],inactive
same,Potency,[2],inactive
same,Potency,[3],inactive
same,Potency,[6],inactive
same,Potency,[7],inactive
same,Potency,[8],inactive
same,Potency,[9],inactive
same,Potency,[4],inactive
same,max activation,[10],-2.48%
same,Potency,[11],inactive
CN1[C@@H]2CC[C@H]1CC(OC(=O)C(CO)c1ccccc1)C2 (some centres undefined),Potency,[13],inactive
CCN(CC)/[N+]([O-])=N/O,Potency,[2],inactive
same,Potency,[3],inactive
same,Potency,[5],inactive
COc1cc(C[C@H](C)N)c(OC)cc1C,Potency,[2],inactive
same,Potency,[3],inactive
same,Potency,[4],inactive
same,Potency,[5],inactive
Clc1cc(Cl)c(Cl)cc1Cl,Potency,[13],inactive
same,Potency,[14],inactive
C=CCOc1c(Br)cc(C(C)(C)c2cc(Br)c(OCC=C)c(Br)c2)cc1Br,Potency,[3],inactive
same,outcome,[17],inactive
same,Potency,[13],inactive
same,Potency,[14],inactive
C[N+](C)(C)CCCCCCCCCC[N+](C)(C)C,Potency,[3],inactive
same,Potency,[12],inactive
same,Potency,[13],inactive
same,Potency,[14],inactive
O=C1CCO1,Potency,[1],inactive
same,Potency,[2],inactive
same,Potency,[3],inactive
same,Potency,[6],inactive
same,Potency,[7],inactive
same,Potency,[8],inactive
same,Potency,[9],inactive
same,max activation,[10],-0.633%
same,Potency,[11],inactive
